Results as given in PubChem BioAssay AID1347417 (National Center for Advancing Translational Sciences (NCATS), 2020).
Hit rate of the full screen: of about 120,000 compounds, about 5,300 (4.4%) were called active. About 22% were inconclusive and are not listed. The call rests on the fitted dose curve; in most records, active means well fitted inhibition curve with a large enough effect; inconclusive means small, poorly fitted or top-dose-only effect; inactive means no such curve, though single readings can be large or run the other way. This excerpt belongs to a sample that is enriched for actives.

Experiment: qHTS Primary assay for Inhibitors of Plasmodium falciparum Dd2 growth in vitro; further: nearly all actives have a fitted effect of over 65% in size;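 on activity, negative = inhibition: plate controls were DMSO vehicle for no effect and reference drug for full effect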
Details: P. falciparum Dd2 growth, SYBR Green, 72 h; series mostly up to 28.9 µM; activity, negative = inhibition: at the top concentration
In short: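 Readout: SYBR Green fluorescence, 485 nm excitation, 535 nm emission, after ~16 h lysis at 37C. Before that, Dd2-infected red cells (2.5% hematocrit) grew 72 h with compound, 29 uM top final concentration.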
Potency means the concentration at half of the fitted maximal effect.

| SMILES | activity, negative = inhibition | outcome | Potency |
| --- | --- | --- | --- |
| CNC(=O)N1CCCN(S(C)(=O)=O)C(c2ccccc2)CC(=O)NCC1 (stereo not given) | 3.9% (inactive) |  |  |
| COc1ccc(-c2cc([C@H]3CN4CC[C@H]3C[C@@H]4COC(=O)NC(C)C)nc(C)n2)cc1 |  | inactive [at 44.1 µM] |  |
| CCc1nc(-c2ccc(OC3CCN(C(=O)Cc4c[nH]c5ccccc45)C3)cc2)no1 (stereo not given) | 2.05% [at 5.79 µM] (inactive) |  |  |
| CCOc1ccccc1C(=O)Nc1ccc2c(c1)N(C)C(=O)c1ccccc1S2 | -8.57% (inactive) |  |  |
| O=C(N[C@@H]1CN(Cc2c(F)cccc2F)C[C@H]1CO)c1ccccc1 |  | inactive |  |
| CSc1oc(-c2cccs2)nc1S(=O)(=O)c1ccc(Br)cc1 | 6.08% (inactive) |  |  |
| CS(=O)(=O)N1CCCN(C(=O)Cc2cccc(F)c2)CCNC(=O)CC1c1ccccc1 (stereo not given) | -1.53% (inactive) |  |  |
| Cc1ccccc1C(=O)NCc1nnc2ccc(-c3ccccc3)nn12 | -7.27% (inactive) |  |  |
| Cc1ccc(CSc2oc(-c3cccs3)nc2S(=O)(=O)c2ccc(C)cc2)cc1 | 8.49% (inactive) |  |  |
| C[S+](=O)([O-])N1CC2(Cc3ccccc31)CN(C(=O)C1CC1)C2 | -4.62% [at 44.1 µM] (inactive) |  |  |
| Cc1ccc2c(c1)N1C(=O)OC[C@@H]1CCN(C(=O)Nc1ccccc1)C2 | -6.37% [at 44.1 µM] (inactive) |  |  |
| CC(=O)c1c(C)nn(CC(=O)N2C[C@H](O)[C@@H](N3CCC(O)CC3)C2)c1C | 11% (inactive) |  |  |
| Cc1cccc2nnc(N3CCN(C(=O)c4ccc(F)c(F)c4)CC3)n12 | -14.3% (inactive) |  |  |
| Cc1ccc(C(=O)Nc2ccc3c(N4CCCCC4)ncnc3c2)s1 |  |  | 5.01 µM (active) |
| Cc1ccc(Cn2c(=O)n(Cc3nc(-c4ccccc4)no3)c(=O)c3cc4c(cc32)OCO4)cc1 | 79.1% (inactive) |  |  |
| Cc1oc(-c2cccs2)nc1CN1CCOC(Cc2ccccc2)C1 (stereo not given) |  | inactive |  |
| CC(NC(=O)c1coc(COc2ccc3c(c2)OCO3)n1)c1ccc2[nH]ccc2c1 (stereo not given) | -11.9% (inactive) |  |  |
| O=C(c1ccccc1)N1CCOc2ccc(CN3CCc4ccccc4C3)cc2C1 |  |  | 7.94 µM (active) |
| CCC(O)c1cc2n(n1)CCN(C(=O)c1cnc(C)nc1-c1ccccc1)C2 (stereo not given) |  | inactive |  |
| O=C(Nc1ccc(Cl)cc1)c1nc2c(o1)CCN(Cc1ccsc1)CC2 |  | inactive [at 44.1 µM] |  |
| COc1ccc(S(=O)(=O)N2CCN(c3ccc(F)cc3)CC2)cc1-c1noc(C)n1 |  | inactive |  |
| Cc1cn2nc(C(=O)N3CCC(NC(=O)CCc4ccccc4)CC3)cc2c(=O)[nH]1 |  |  | 14.1 µM (active) |
| Cc1ccc(-n2c(=O)c3cccnc3n2CC(=O)NCc2ccc(F)cc2)cc1C |  | inactive |  |
| C[S+](=O)([O-])c1ccc(CC(=O)N2CC(CNC(=O)C3CC3)C3(C2)CN(c2ccccc2)C3)cc1 (stereo not given) | 18% (inactive) |  |  |

| SMILES | activity, negative = inhibition | outcome | Potency |
| --- | --- | --- | --- |
| CCOC(=O)C1CCN(C(=O)CSc2c3c(nc4ccc(Cl)cc24)CCCC3)CC1 |  |  | 14.1 µM (active) |
| Cc1ccc(-n2c(=O)c3cccnc3n2CC(=O)Nc2ccccc2C(F)(F)F)cc1C |  |  | 8.91 µM (active) |
| O=C1CO[C@H]2CN(C3CCC3)C[C@H]2N1Cc1ccc(OC(F)(F)F)cc1 |  |  | 10 µM (active) |
| O[C@@H]1C[C@@H](c2nc(Cc3ccc(F)cc3Cl)no2)N(Cc2ncc[nH]2)C1 |  | inactive |  |
| CCS(=O)(=O)N1CCC2(CC1)CC(N1CCN(C(C)C)CC1)CCO2 (stereo not given) |  | inactive |  |
| COCC(=O)N(C1CCOCC1)C1CCN(S(=O)(=O)c2ccccc2C)CC1 |  | inactive |  |
| CCOC(=O)c1c(NC(=O)/C=C/c2ccc(OC)cc2)sc2c1CCC(C)C2 (stereo not given) |  | inactive |  |
| CN(C)C[C@@H]1CN(S(C)(=O)=O)C[C@H]1NC(=O)c1ccc2ncccc2c1 | 4.36% (inactive) |  |  |
| O=C1CC(c2ccccc2)N(C(=O)CNC(=O)C2CCC2)CCCCCN1 (stereo not given) | 12.7% (inactive) |  |  |
| C[C@H](O)c1onc(-c2ccc(F)cc2)c1C(=O)N1CCC1 | -2.21% [at 44.1 µM] (inactive) |  |  |
| O=C(c1ccc2cc[nH]c2n1)N1CCOCC1 | 13.4% [at 44.1 µM] (inactive) |  |  |
| Cc1cc(C)cc(C(=O)Nc2ccc3c(N4CCCC4)ncnc3c2)c1 |  |  | 0.708 µM (active) |
| CCN1CC2(CCN(C(=O)c3cc4c(nc3OC)CCC4)CC2)OC1=O | 6% (inactive) |  |  |
| CC(C)CN=C1S[C@H]2[C@H]([C@@H](O)[C@H](O)C[C@@H]2C(N)=O)N1Cc1ccc(F)cc1 |  | inactive |  |
| O=C(Nc1cccc(Cl)c1)[C@@H]1C[C@@H](c2ccc(F)cc2)N([S+](=O)([O-])c2cccnc2)C1 |  | inactive; activator; fitted 4.4668 uM |  |
| c1cncc(-c2cnc([C@@H]3COCCN3Cc3cnc4ccccc4c3)[nH]2)c1 | -25.9% [at 44.1 µM] (inactive) |  |  |
| COCc1nncn1C1CCN(C(=O)c2ccccc2F)CC1 | -7.03% (inactive) |  |  |
| CCN(CC)CCCNC(=O)c1cn(C)c2ccc(S(=O)(=O)N(C)C3CCCCC3)cc2c1=O | 62% (inactive) |  |  |
| CCOc1ccccc1NC(=O)N1c2ccccc2CC1c1nc(C(C)C)no1 (stereo not given) | -4.28% [at 5.79 µM] (inactive) |  |  |
| COCCNC(=O)CCc1cc2ccc(C)cc2[nH]c1=O | 16% (inactive) |  |  |
| COc1ccccc1C(=O)Nc1ccc2c(c1)CN(Cc1ccccc1)C(=O)C(C)O2 (stereo not given) |  | inactive |  |
| O=c1n(-c2ccncc2)nc2n1CCN([S+](=O)([O-])c1cccc(C(F)(F)F)c1)C2 | 21.7% (inactive) |  |  |
| COc1nc2nc(CC3CC3)n(C)c2cc1-c1ccc(CO)cc1 | -10.5% [at 44.1 µM] (inactive) |  |  |
| CCCN(CCC)CCCNC(=O)Cn1ncc2c3ccccc3n(Cc3ccccc3)c2c1=O |  |  | 5.01 µM (active) |

| SMILES | activity, negative = inhibition | outcome | Potency |
| --- | --- | --- | --- |
| COc1ccccc1C(=O)N1CCC(n2cnnc2C2CC2)CC1 | 8.5% (inactive) |  |  |
| CC[C@@H](NC(=O)CC1CCN(Cc2ccccc2)CC1)C1CC(O)C1 (stereo not given in full) | 1.5% (inactive) |  |  |
| CNC(=O)[C@@H]1CN(C(=O)c2ccco2)C[C@H]1COC | 7.02% (inactive) |  |  |
| COc1cccc(-c2n[nH]c3c2C(c2cccc(O)c2)N(C)C3=O)c1 (stereo not given) | -21.5% (inactive) |  |  |
| O=C(Cc1cccc(F)c1)NC1CCN(c2cc(C(F)(F)F)ncn2)CC1 |  | inactive |  |
| Cc1c[nH]c(CN2CCCC(CCc3ccc(F)cc3F)C2)c(C)c1=O (stereo not given) |  |  | 10 µM (active) |
| Cc1nc(-c2ccccc2)cc([C@H]2CN3CC[C@H]2C[C@@H]3CNC2CCN(C)CC2)n1 | -10.6% [at 44.1 µM] (inactive) |  |  |
| COCCN1C(=O)CC[C@]2(C(=O)NCc3cccs3)CCCC[C@@H]12 | -7.18% (inactive) |  |  |
| CCOC(=O)N1CCc2c(sc(NCc3cccc(F)c3)c2C(=O)Nc2ccccc2OCC)C1 |  |  | 4.47 µM (active) |
| Cc1nc(-c2ccc(C(F)(F)F)cc2)cc([C@H]2CN3CC[C@H]2C[C@@H]3CNC(=O)C2CCC2)n1 | -20.9% (inactive) |  |  |
| CC1=NOC2(CCN(Cc3c[nH]c4ccccc34)CC2)C1 |  | inactive |  |
| COCCn1cc2c3c(cccc31)CN(C(=O)c1c(F)cccc1Cl)CC2 | -15.4% (inactive) |  |  |
| Cc1cc(C(=O)NCC2Cn3cccc3C(=O)N2C)nn1C (stereo not given) | -22.3% (inactive) |  |  |
| CCOc1ccc(C(=O)N2CCC3(CC2)c2nccn2-c2ccccc2CN3C)cc1 |  | inactive [at 5.79 µM] |  |
| O=C(NCCc1ccccn1)C1CCCN(c2nc(-c3ccccc3)nc3c2CCC3)C1 (stereo not given) | -1.6% (inactive) |  |  |
| CCCOc1ccc(C2c3c(-c4ccccc4O)n[nH]c3C(=O)N2Cc2cccnc2)cc1 (stereo not given) | -2.57% (inactive) |  |  |
| CCOc1ccc(C2Cn3nnc(-c4nc(-c5cccc(F)c5)no4)c3CO2)cc1 (stereo not given) |  | inactive; activator; fitted 1.7783 uM |  |
| COc1ccc(-c2cn3c(C)c(C(=O)Nc4cc(C)cc(C)c4)sc3n2)cc1 | -22.2% (inactive) |  |  |
| CN1CCC2(C1)CN(CC1CC1)c1ccc(C(=O)NC3CC3)cc12 (stereo not given) |  | inactive [at 44.1 µM] |  |
| N#Cc1ccc(CC(=O)N2CC(CNc3cccnc3)C3(C2)CN(c2ccccc2)C3)cc1 (stereo not given) | -11.1% [at 44.1 µM] (inactive) |  |  |
| C[C@@]1(O)CCN(Cc2cc(=O)n3[nH]cnc3n2)C[C@@H]1O |  | inactive |  |
| Cc1ccccc1CNC(=O)C1CCCN(Cc2cccnc2)CCC(=O)NCC1 (stereo not given) | -19.7% (inactive) |  |  |
| COc1ccc(N2C(=O)C3(CCCCC3)C2C(=O)NCCc2ccncc2)cc1 (stereo not given) | 9.99% (inactive) |  |  |
| CCOc1ccc(NC(=O)N2c3ccccc3CC2c2noc(C3CCOCC3)n2)cc1 (stereo not given) | -12.3% (inactive) |  |  |

| SMILES | activity, negative = inhibition | outcome | Potency |
| --- | --- | --- | --- |
| CCOC(=O)CCNC(=O)N1CC[C@H]2C(=O)NCCCCCCN(Cc3ccncc3)[C@@H]2C1 | -18.7% (inactive) |  |  |
| Cc1ccc(CNC(=O)N2CCCOCCNC(=O)[C@@H]3CCC[C@@H]32)cc1 | 48.5% (inactive) |  |  |
| CCCCN1C(=O)c2ccccc2C(C(=O)NCCCOC)C12CCCCC2 (stereo not given) | -7.88% (inactive) |  |  |
| O=C(CCc1ccccc1)NCc1ccc2c(c1)CCN2C(=O)c1ccccc1 |  | inactive |  |
| C[C@H](C(=O)N1Cc2ccccc2CC2(CCN(Cc3ccncc3)CC2)C1)c1ccccc1 |  |  | 11.2 µM (active) |
| Cc1cc(=O)n(CC(=O)Nc2cccc([N+](=O)[O-])c2)c(-n2nc(C)cc2C)n1 | 10.6% (inactive) |  |  |
| O=C1CC(c2ccccc2)N(C(=O)CNC(=O)NCc2ccc(F)cc2)CCCCCN1 (stereo not given) | 24.2% (inactive) |  |  |
| COC(=O)CCNC(=O)C1c2ccccc2C(=O)N(CC(C)C)C12CCCC2 (stereo not given) | -6.26% (inactive) |  |  |
| CCOC(=O)c1c(C)oc2nc(C)nc(N3CCN(c4ccc(OC)cc4)CC3)c12 |  |  | 10 µM (active) |
| O=C1CCC2(CCN(Cc3ccc4[nH]ccc4c3)CC2)CN1CCc1ccccc1 |  |  | 7.08 µM (active) |
| Cn1ccnc1C(=O)N1CCC2(CC1)CN(c1ncccn1)CC2CO (stereo not given) | -6.56% (inactive) |  |  |
| CC(C)CCN1C(=O)CC[C@]2(C(=O)N3CCN(C)CC3)CCCC[C@@H]12 |  |  | 11.2 µM (active) |
| c1ccc2c(c1)CNC1(CCN(Cc3cccc4ccccc34)CC1)CO2 |  |  | 2 µM (active) |
| CN1C(=O)CC[C@]2(C(=O)NCC3CCCCC3)CCCC[C@@H]12 | 6.63% (inactive) |  |  |
| O=C(NCCN1CCCCC1)C1Cn2cccc2C(=O)N1Cc1ccccc1 (stereo not given) |  | inactive |  |
| C=C[C@H]1CN2CC[C@H]1C[C@@H]2CNCc1ccc(C(F)(F)F)cc1 |  |  | 2.24 µM (active) |
| CC(=O)N1CC2(CCN(Cc3cccnc3)C2)Cc2ccccc21 (stereo not given) | -11.2% (inactive) |  |  |
| O=C(C1CCN(c2nc(-c3ccccc3)nc3c2CCC3)CC1)N1CCC[C@H]1CO |  |  | 8.91 µM (active) |
| COc1ccccc1NC(=O)C1c2ccccc2C(=O)N(CC(C)C)C12CCCC2 (stereo not given) |  |  | 3.55 µM (active) |
| COC1C(=O)N(CC2CC2)C12CCN(C(=O)NC1CCCCC1)CC2 (stereo not given) | -18.9% (inactive) |  |  |
| O=C(c1cccc2[nH]ccc12)N1C[C@@H](CO)[C@H](c2ccccn2)C1 | 9.59% (inactive) |  |  |
| Cc1cccc(C(=O)N2CCC(Oc3ccc(-c4noc(C(C)C)n4)cc3)C2)c1 (stereo not given) | 27.3% [at 5.79 µM] (inactive) |  |  |
| O=C(CC1=C2CCCCC2NC1=O)Nc1ccccc1F (stereo not given) |  | inactive |  |
